Laboratory results as given in PubChem BioAssay (NCI).
This is part of a sample that, as a whole, favours compounds with a hit. Of some 83,000 tested, about 20% had one in any assay.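 Growth was measured after 48 h exposure to one concentration of compound in 96-well plates. Values under 10 count as active.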 Values without a mark were called inactive. Calls of active or inactive are those of the source.

What follows are compounds tested on KM12 colon (assay: NCI-60 one-dose screen, 48 h (100 = growth as untreated, 0 = no growth, -100 = all killed)). Conditions: 10 µM unless noted.

Question: For Cc1cc(S(=O)(=O)/N=C(\N)n2nc(C)c(C)c2C)c(SCc2ccccc2)cc1Cl, which growth is on record?
Answer: 81.7%

Question: How did the growth turn out when CS(=O)(=O)Nc1cncc(-c2ccc3ncnc(Nc4cncc(Cl)c4)c3c2)c1 was run?
Answer: 84.7%

Question: Which growth does the source give for CC(C)(Sc1cc(C(C)(C)C)c(OC(=O)CCCC(=O)O)c(C(C)(C)C)c1)Sc1cc(C(C)(C)C)c(OC(=O)CCCC(=O)O)c(C(C)(C)C)c1 here?
Answer: 10.9%

Question: For COc1cc2c(c(OC)c1OC)CCC(c1cccc(NC(=O)c3ccc(Br)cc3)c1)O2 (stereo not given), which growth is on record?
Answer: 91.1%

Question: For COc1ccc(CNc2c3ccccc3nc3ccccc23)cc1, which growth is on record?
Answer: 33.2%

Question: N#CSc1c[nH]c2cccc(/C=C/C(=O)/C=C(/C=C/c3cccc4[nH]cc(SC#N)c34)OB(F)F)c12 was tested. Which growth did it give?
Answer: 11.7%

Question: Which growth does the source give for CC1=NC2=Nn3c(c4cnn(-c5ccccc5)c4n/c3=N\N)NN2C(c2ccccc2)=C1 here?
Answer: 92.9%

Question: How did the growth turn out when COc1ccc(\C=N/N=C(N)/C(N)=N\N=C/c2ccc(OC)cc2)cc1 was run?
Answer: 110%

Question: For NC(=O)c1cccc(-n2ccc3cc(NC(=O)c4ccc(N5CCOCC5)c(C(F)(F)F)c4)ccc32)n1, which growth is on record?
Answer: 33.3%

Question: With COc1ccc(-c2nc3cc(C(=O)NCc4ccccc4)ccc3n2C2CCCCC2)cc1 as the compound, how does the growth read?
Answer: 57.4%

Question: CN(C)CC(C)(C)C(=O)/C=C/c1ccccc1 was tested. Which growth did it give?
Answer: -22.8% [25 µM] (active)

Question: How did the growth turn out when C=CCn1c(SCC(=O)Nc2ccc(C(=O)/C=C/c3ccc(Cl)cc3)cc2)nnc1-c1ccc(Br)cc1 was run?
Answer: 69.9%

Question: Cc1cn(-c2cc(NC(=O)c3cccc(C#Cc4cccc5[nH]nc(N)c45)c3)cc(C(F)(F)F)c2)cn1 was tested. Which growth did it give?
Answer: 20.6%

Question: Oc1c(I)cc(I)cc1CNCCN(Cc1ccccn1)Cc1ccccn1 was tested. Which growth did it give?
Answer: -38.9% (active)

Question: With C=CC[Se]C(=O)Cc1c(C)n(C(=O)c2ccc(Cl)cc2)c2ccc(OC)cc12 as the compound, how does the growth read?
Answer: -27.9% (active)

Question: How did the growth turn out when CCC(=C(c1ccc(OCCN2CCCCC2)cc1)c1ccc(OCCN2CCCCC2)cc1)c1ccc(Cl)cc1 was run?
Answer: -84% (active)

Question: Cc1ccc(/C=C2\COc3ccc(O)cc3C2=O)cc1 was tested. Which growth did it give?
Answer: 46.6%

Question: For COc1cc2nc3cc([N+](=O)[O-])ccc3c(NCCNCC(C)O)c2cc1OC (stereo not given), which growth is on record?
Answer: -11.9% (active)

Question: Which growth does the source give for O=C(NNC(=O)c1ccc(NC(=O)c2ccccn2)cc1)Nc1ccc([N+](=O)[O-])cc1 here?
Answer: 108%

Question: Which growth does the source give for O=C(Nc1ccc(Oc2cccc(F)c2)c(Cl)c1)c1cccnc1 here?
Answer: 29.3%

Question: Which growth does the source give for CCCc1c(OC(=O)c2ccccc2)nc2[nH]c(=O)sc2c1C here?
Answer: 101%

Question: Which growth does the source give for CCCCCN1C(=O)/C(=c2\sc3n(c2=O)C2C(NN=3)N(CC)C(=O)N2CC)c2ccccc21 (stereo not given) here?
Answer: -52.9% (active)

Question: CCOC(=O)c1cc(C)n(-c2ccc(C(=O)O)cc2)c1C was tested. Which growth did it give?
Answer: 95.3%

Question: O=C1NC(=O)C(Cc2ccc(OCc3ccc(-c4ccc(Cl)cc4Cl)cc3)cc2)S1 (stereo not given) was tested. Which growth did it give?
Answer: 47.7%

Question: For CC/C=C\C[C@H](O)C/C=C1/C(=O)C=C[C@@H]1C/C=C\CCCC(=O)N(C)C, which growth is on record?
Answer: -51.3% (active)

Question: With NC(=O)CSc1oc(-c2ccccc2)nc1S(=O)(=O)c1ccc(Br)cc1 as the compound, how does the growth read?
Answer: 89%

Question: Which growth does the source give for COc1cc(-c2nccc3[nH]c(-c4ccc5cc[nH]c5c4)nc23)cc(OC)c1OC here?
Answer: 3.62% (active)

Question: Which growth does the source give for Cc1nc2sc(C(=O)Nc3cccc(Br)c3)c(N)c2cc1C(O)c1ccccc1 (stereo not given) here?
Answer: 22.8%

Question: Which growth does the source give for CC(C)c1ccc(Cc2cnc(NC(=O)c3cc(Br)cs3)s2)cc1 here?
Answer: 20.7%

Question: How did the growth turn out when Cc1ccc(-c2nc([P+](c3ccccc3)(c3ccccc3)c3ccccc3)c(S(=O)(=O)c3ccc(C)cc3)o2)cc1 was run?
Answer: 18.8%

Question: COC(CC(F)F)c1cn(S(=O)(=O)c2ccc(C)cc2)c2ccccc12 (stereo not given) was tested. Which growth did it give?
Answer: 19.3%

Question: Which growth does the source give for Cc1ccc(C[P+](c2ccccc2)(c2ccccc2)c2ccccc2)cc1 here?
Answer: -12.9% (active)

Question: With Cn1cc(-c2nonc2-c2cn(C)c3ccccc23)c2ccccc21 as the compound, how does the growth read?
Answer: 27.4%

Question: CC1=C2[C@@H](CC1)[C@]1(C)O[C@@](C(C)C)(C[C@H]1OC(=O)[C@H](C)O)[C@H]2OC(=O)/C=C/c1ccccc1 was tested. Which growth did it give?
Answer: 93.9%

Question: For Cc1c(-c2ccc(O)cc2)n(Cc2ccc(OCCN3CCCCCC3)cc2)c2ccc(O)cc12, which growth is on record?
Answer: 73.4%

Question: CCOC(=O)C(=O)C(C(=O)OCC)c1ccccc1 (stereo not given) was tested. Which growth did it give?
Answer: 107%

Question: Which growth does the source give for CS(=O)(=O)c1ccc(-c2cnn3ccc(-c4cccc(S(=O)(=O)C5CC5)c4)nc23)cc1 here?
Answer: 62%

Question: O=S(=O)(NCCNc1nccc(-c2c(-c3ccc(F)c(O)c3)nc3occn23)n1)c1ccc(Cl)cc1 was tested. Which growth did it give?
Answer: 84%

Question: How did the growth turn out when Nc1n[nH]c2cccc(C#Cc3cccc(NC(=O)c4cc(F)cc(C(F)(F)F)c4)c3)c12 was run?
Answer: 83.3%

Question: With N#Cc1nc(-c2ccc(F)cc2)oc1S(=O)(=O)N1CCOCC1 as the compound, how does the growth read?
Answer: 102%
